61 compounds from PubChem BioAssay AID1986 (Sanford-Burnham Center for Chemical Genomics, 2009) can be followed below.

The assay in a line: cell-free HIV fusion peptide-binding blockers – biochemical, uHTS, fluorescence dequenching, primary screen (AID 1986). The settings on record: 30 min, stronger effect = higher value.
Where [1] appears, read: measured here: repeat confirmation average inhibition, at 18.6 µM.

Each structure is given as a SMILES string. The whole screen tested about 290,000 compounds, of which about 890 (0.31%) were called active. Cut-off read from the data, not from the text of the source: active = inhibition mostly above about 52% (no sharp cut-off); inactive = mostly below about 76%. The full list was thinned out, with actives kept by preference.

In the case of `Cc1cc(C)cc(N2C(=O)NC(=O)/C(=C\C=C\c3ccco3)C2=O)c1`, the inhibition (at 20 µM) is 108% (inactive) and the inhibition under setting [1] worked out at 13.9%.

As to `O=c1c2ccccc2nc(Cc2ccccc2)n1-c1cccc(O)c1`, the inhibition (at 20 µM) was -1% (inactive).

For `CN(C)C(=O)Oc1ccc(-c2cn3cc(Cl)ccc3n2)cc1`, where the note is “at 20 µM”, the inhibition is -0.5% (inactive).

In the case of `O=C1NC(=O)N(Cc2ccccc2)C(=O)/C1=C/C=C/c1ccco1`, under “at 20 µM”, the inhibition was 146% (inactive).

Regarding `O=C1NC(=O)N(Cc2ccc(F)cc2)C(=O)/C1=C/c1cccs1`, the inhibition (at 20 µM) was -3.9% (inactive).

As to `CC1CCC(N2CCN(C(=O)COc3ccccc3)CC2)CC1` (configuration not stated), the inhibition (at 20 µM) is 2.3% (inactive).

For the compound `CCOC(=O)c1c(/N=C/C2C(=O)NC(=S)NC2=O)sc2c1CCC2`, under “at 20 µM”, the inhibition is 81.3% (active).

Turning to `CCN(CC)c1ccc(/C=C2/C(=O)NC(=O)N(CC3CCCO3)C2=O)cc1` (configuration not stated), the inhibition (at 20 µM) is 22.9% (inactive).

As for `COc1ccc(N2C(=O)/C(=C/c3cccs3)C(=O)NC2=S)cc1`, the inhibition (at 20 µM) is 15.2% (inactive).

Take `COc1ccc(N2C(=O)NC(=O)/C(=C/c3ccc([N+](=O)[O-])s3)C2=O)cc1`: the inhibition (at 20 µM) was 35.4% (inactive).

As for `CN1CCC(=O)N(CCN=[N+]=[N-])CC1`, under “at 20 µM”, the inhibition is 1.6% (inactive).

Take `COc1ccc(N2C(=O)NC(=O)/C(=C\c3ccc([N+](=O)[O-])s3)C2=O)cc1`: under “at 20 µM”, the inhibition was 56.4% (active).

For the compound `CC1=C2C3OC(=O)C(C)C3CC[C@@]2(C)C=CC1=O` (some centres not stated), the inhibition (at 20 µM) is -0.7% (inactive).

With `CCOc1ccc(N2C(=O)/C(=C/c3ccco3)C(=O)NC2=S)cc1`, the inhibition (at 20 µM) is 31.9% (inactive).

`COc1ccc(OC(=O)N(C)C)c(CN(C)C)c1`: under “at 20 µM”, the inhibition is 0.5% (inactive).

Consider `COc1ccc(NC(=O)CN2C3CCC2CC(O)(c2cccnc2)C3)cc1OC` (configuration not stated), for which the inhibition (at 20 µM) is -0.5% (inactive).

In the case of `O=C1NC(=O)N(Cc2ccco2)C(=O)/C1=C\c1cccn1CCOc1ccc(Cl)cc1`, the inhibition by setting is: (at 20 µM) 93.3% (inactive); under setting [1], 0.8%.

Consider `Cc1ccccc1N1C(=O)NC(=O)/C(=C\c2ccc3c(c2)CCCN3Cc2ccccc2)C1=O`, for which the inhibition (at 20 µM) is 15.8% (inactive).

As to `C=CCc1cc(C=C2C(=O)N(C)C(=O)N(C)C2=O)cc(OCC)c1OCc1ccccc1`, for the setting “at 20 µM”, the inhibition was 11.3% (inactive).

Take `COc1cccc(CN2CC=C(c3ccc(F)cc3)CC2)c1`: the inhibition (at 20 µM) was 2.3% (inactive).

With `CCCc1cc(=O)oc2cc(OCC(=O)N3C[C@H]4C[C@@H](C3)c3cccc(=O)n3C4)ccc12`, where the note is “at 20 µM”, the inhibition is 3% (inactive).

In the case of `O/N=C1/C(=C\c2ccccc2)N2CCC1CC2`, the inhibition (at 20 µM) is 9.6% (inactive).

As to `Cc1cccc(-n2c(O)c(/C=C/C=Nc3ccccc3)c(=O)[nH]c2=O)c1`, where the note is “at 20 µM”, the inhibition is 147% (inactive).

Take `c1cc(CCN2CCCC2)ccn1`: where the note is “at 20 µM”, the inhibition was 1.8% (inactive).

Take `COc1cc(C)c(CN2CC=C(c3ccc(F)cc3)CC2)cc1C`: the inhibition (at 20 µM) is -1.1% (inactive).

Turning to `CCOC(=O)c1nc2ccccc2c(=O)n1-c1ccc(C)cc1`, the inhibition (at 20 µM) is 0.5% (inactive).

Regarding `CC(=O)c1cccc(OCC(O)CN2CC=C(c3ccccc3)CC2)c1` (configuration not stated), the inhibition (at 20 µM) was -1% (inactive).

In the case of `O=C(c1cccnc1)C1CCCN(Cc2nc(-c3cnccn3)no2)C1` (configuration not stated), the inhibition (at 20 µM) is -0.9% (inactive).

For `Cn1cc(C=C2C(=O)NC(=O)NC2=O)c2ccccc21`, the inhibition (at 20 µM) is 160% (inactive).

Regarding `CN1C(=O)C(=Cc2ccc(N3CCCCCC3)cc2)C(=O)N(C)C1=O`, where the note is “at 20 µM”, the inhibition was 16.5% (inactive).

Consider `Cc1cc2c(C(C)C)c(O)c(O)c(C=O)c2c(O)c1-c1c(C)cc2c(C(C)C)c(O)c(O)c(C=O)c2c1O`, for which the inhibition (at 20 µM) was 65.7% (active).

As for `O=C1NC(=O)N(c2ccccc2)C(=O)/C1=C\c1ccc([N+](=O)[O-])s1`, the inhibition was 61.1% (inactive) (at 20 µM) and 6.1% under setting [1].

As to `Cc1cccc(N2C(=O)NC(=O)/C(=C\c3cc(C)n(-c4sc5c(c4C#N)CCCC5)c3C)C2=O)c1C`, the inhibition (at 20 µM) was 22% (inactive).

Turning to `CC12CN3CCN(CC(C3)C1O)C2` (configuration not stated), the inhibition (at 20 µM) was -2.7% (inactive).

Consider `CCN(CC)c1ccc(/C=C2\C(=O)NC(=O)N(Cc3ccco3)C2=O)cc1`, for which the inhibition (at 20 µM) was 84.3% (active).

For the compound `CN(C)c1ccc(/C=C2/C(=O)NC(=O)N(Cc3ccco3)C2=O)cc1`, for the setting “at 20 µM”, the inhibition is 42.7% (inactive).

As for `CC(Cc1ccccc1)[n+]1cc(/N=C(\N)[O-])on1` (configuration not stated), the inhibition (at 20 µM) was -2% (inactive).

Turning to `CCOc1ccc(N2C(=O)/C(=C\c3cccs3)C(=O)NC2=S)cc1`, the inhibition (at 20 µM) was 55.7% (active).

`Cn1cc(C(=O)c2ccccc2)c2ccccc21`: the inhibition (at 20 µM) was -2% (inactive).

In the case of `O=C1NC(=S)N(Cc2ccco2)C(=O)/C1=C\c1cccs1`, under “at 20 µM”, the inhibition is 67.5% (active).

Consider `COc1ccc(CN2C(=O)NC(=O)/C(=C/c3ccc([N+](=O)[O-])s3)C2=O)cc1`, for which the inhibition runs as follows: (at 20 µM) 55.1% (inactive); under setting [1], 18.5%.

On to `CCc1ccc(N2C(=O)NC(=O)/C(=C/c3cccn3CCOc3ccc(C(C)CC)cc3)C2=O)cc1` (configuration not stated), for which, under “at 20 µM”, the inhibition was 53.2% (active).

As to `Cc1ccc(N2C(=O)NC(=O)/C(=C\c3cc(C)n(-c4sc5c(c4C#N)CCCC5)c3C)C2=O)cc1`, the inhibition (at 20 µM) is 52.2% (active).

Regarding `Cn1c(O)c(C=Nc2ccccc2)c(=O)n(C)c1=O`, the inhibition (at 20 µM) was 1.3% (inactive).

For `Cc1cccc(N2C(=O)NC(=O)/C(=C\c3ccc4c(c3)CCCN4Cc3ccccc3)C2=O)c1`, where the note is “at 20 µM”, the inhibition is 48.8% (inactive).

As to `O=C1NC(=O)N(Cc2ccccc2)C(=O)/C1=C\C=C\c1ccco1`, the inhibition reads like this: (at 20 µM) 84.6% (inactive); under setting [1], 15.8%.

Regarding `O=C(C(Cc1ccccc1)NS(=O)(=O)c1ccc(F)cc1)N1CCC2(CC1)OCCO2` (configuration not stated), the inhibition (at 20 µM) is 3.1% (inactive).

With `Cc1cc(/C=C2\C(=O)NC(=O)N(c3ccc(Cl)cc3)C2=O)c(C)n1-c1sc2c(c1C#N)CCCC2`, the inhibition is 64.4% (inactive) (at 20 µM) and 9% under setting [1].

For the compound `O=C1NC(=O)N(c2ccc(F)cc2)C(=O)/C1=C/c1ccc2c(c1)CCCN2Cc1ccccc1`, under “at 20 µM”, the inhibition is 56.3% (active).

For `COc1ccc(/C=C2/C(=O)N(Cc3ccco3)C(=O)N(C(C)C)C2=O)cc1`, the inhibition (at 20 µM) is 9% (inactive).

As for `COc1ccc(/C=C2/C(=O)NC(=O)N(Cc3ccco3)C2=O)cc1`, the inhibition (at 20 µM) was 50.2% (active).

In the case of `CNCCc1ccc(OC)c(OC)c1`, the inhibition (at 20 µM) was -0.5% (inactive).

Regarding `CCOC(=O)c1c(/N=C/C2C(=O)NC(=O)NC2=O)sc2c1CCC2`, the inhibition (at 20 µM) was 6.8% (inactive).

In the case of `COc1ccc(CN2C(=O)NC(=O)/C(=C/c3ccoc3)C2=O)cc1`, under “at 20 µM”, the inhibition is 146% (inactive).

`COc1ccc(CN2C(=O)NC(=O)/C(=C\c3ccco3)C2=O)cc1`: the inhibition (at 20 µM) was 91.3% (active).

For the compound `O=C(O)C1C2c3ccccc3C(c3ccccc32)C1C(=O)Nc1ccccc1` (configuration not stated), where the note is “at 20 µM”, the inhibition is 4.1% (inactive).

Turning to `CN1C(=O)C(=Cc2sc(=O)n(-c3ccccc3)c2N(C)C)C(=O)N(C)C1=O`, the inhibition (at 20 µM) was 27.8% (inactive).

Turning to `Cn1cccc1/C=C1\C(=O)NC(=O)N(Cc2ccco2)C1=O`, the inhibition (at 20 µM) was 30.6% (inactive).

Take `C=CCn1c(O)c(C(C)=NCCCn2ccnc2)c(=O)[nH]c1=O`: under “at 20 µM”, the inhibition is 0.6% (inactive).

Take `O=C(N=Nc1c(O)[nH]c(=O)[nH]c1=O)C1COc2cc3ccccc3cc2O1` (configuration not stated): the inhibition (at 20 µM) was 4.2% (inactive).

For `COc1ccc(CN2CCN(Cc3ccccc3)CC2)c(OC)c1`, the inhibition (at 20 µM) was -1.2% (inactive).

In general, inhibition refers to the drop in the measured response relative to a control, in per cent.
